PubChem BioAssay AID588325 (National Center for Advancing Translational Sciences (NCATS), 2011)
Records with an inconclusive call do not appear. A number with no mark means an inactive call. The call rests on the fitted dose curve; in most records, active means well fitted curve in the direction sought with a large enough effect; inconclusive means small, poorly fitted or top-dose-only effect, or effect the other way, or another doubt; inactive means no such curve, though single readings can be large or run the other way.

Test: Confirmatory Assay to Find Inhibitors of T. brucei phosphofructokinase: Cytotoxictity in KB-3-1
Settings: KB-3-1 human cells cytotoxicity counter-screen; series mostly up to 46.1 µM; activity change, negative = cytotoxicity: at the top concentration
Text: Various species of the protozoan family Trypanosomatidae are responsible for a range of serious human diseases in tropical and subtropical areas of the world. […] Many of the disorders caused by trypanosomatids are fatal if left untreated, but most currently used drugs are inefficient and toxic.
Oxidative metabolism involving the mitochondrial tricarboxylic acid cycle and oxidative phosphorylation are repressed in these parasites, and recent RNA interference (RNAi) experiments have shown that even partial depletion of certain individual glycolytic enzymes can lead to the death of cultured parasites. One such glycolytic enzyme, phosphofructokinase (PFK), catalyzes the formation of fructose-1,6-bisphosphate (F1,6BP) and ADP from fructose-6-phosphate (F6P) and ATP, and in many metabolic circumstances makes an important contribution to the control of flux through the glycolytic pathway. As a specific glycolytic target, PFK is particularly attractive as it catalyzes the first irreversible step in glycolysis, and structural and kinetic studies have shown very substantial and essential differences from corresponding host enzymes, allowing for the discovery of parasite-selective inhibitors.
Confirmed qHTS active compounds were tested for toxicity against the KB-3-1 human cervical carcinoma cell lines. This line havs historically been used as representative human cells in in vitro Trypanosoma assays, and so provide a relevant surrogate for human cells in testing Tb PFK inhibitor toxicity.
NIH Chemical Genomics Center [NCGC]
NIH Molecular Libraries Probe Centers Network [MLPCN]
Assay Submitter (PI): Malcom Walkinshaw, University of Edinburg
KB-3-1 cells were dispensed into white solid 1536-microwell plates in 5 uL media (high glucose DMEM, 10% FBS) with a Thermo Multidrop. The plates were incubated at 37 degrees Celsius for 2 hours, and subsequently treated with compounds using the Kalypsys pin tool, delivering 23 nL of test compounds to each well. The plates were then incubated for an additional 72 hours at 37 degrees Celsius. Cytotoxicity was assessed by adding 2.5 uL of Cell-Titer Glo (Promega, Madison, WI) via Multidrop, incubating at room temperature for 10 min and reading luminescence on the Perkin Elmer ViewLux using a 1 second exposure and 1x binning. DMSO-treated cells were included as negative control, while media-only wells were used as a positive control equivalent to 100% cell toxicity for the sake of data normalization.
For Cc1cc(NS(=O)(=O)c2ccc(C(=O)NCc3ccc(Cl)c(Cl)c3)cc2)no1, the “activity change, negative = cytotoxicity” value was 21.8%. In the case of Cc1cc(NS(=O)(=O)CCNC(=O)Cc2ccc(Cl)c(Cl)c2)no1, the “activity change, negative = cytotoxicity” value is reported as 11.2%. With Cc1cc(NS(=O)(=O)c2ccc(NC(=O)Cc3ccc(Cl)c(F)c3)cc2)no1 the “activity change, negative = cytotoxicity” value was -4.78%. With COc1ccc(CC(=O)Nc2ccc(S(=O)(=O)Nc3cc(C)on3)cc2)cc1OC the “activity change, negative = cytotoxicity” value was -4.67%. For Cc1cc(NS(=O)(=O)c2ccc(NC(=O)Cc3ccc(C)c(F)c3)cc2)no1, the “activity change, negative = cytotoxicity” value was -3.65%. With O=C(Cc1ccc(Cl)c(Cl)c1)Nc1ccc(S(=O)(=O)Nc2ccon2)cc1 the “activity change, negative = cytotoxicity” value was -0.619%. With Cc1cc(NS(=O)(=O)c2cccc(NC(=O)Cc3ccc(Cl)c(Cl)c3)c2)no1 the “activity change, negative = cytotoxicity” value was -5.11%. With Cc1cc(NS(=O)(=O)c2ccc(NC(=O)Cc3ccc4ccccc4c3)cc2)no1 the “activity change, negative = cytotoxicity” value was 9.72%. For Cc1cc(NS(=O)(=O)c2ccc(NC(=O)C(C)(C)c3ccc(Cl)c(Cl)c3)cc2)no1, the “activity change, negative = cytotoxicity” value was 13.5%. In the case of Cc1cc(NS(=O)(=O)c2ccc(NC(=O)Cc3ccc(Cl)cc3)cc2)no1, the “activity change, negative = cytotoxicity” value is reported as -0.216%. In the case of O=C(Cc1ccc(Cl)c(Cl)c1)Nc1ccc(S(=O)(=O)O)cc1, the “activity change, negative = cytotoxicity” value is reported as 6.38%. For Cc1cc(NS(=O)(=O)c2ccc(N(C)C(=O)Cc3ccc(Cl)c(Cl)c3)cc2)no1, the “activity change, negative = cytotoxicity” value was -0.538%. For Cc1cc(NS(=O)(=O)C2CCN(C(=O)Cc3ccc(Cl)c(Cl)c3)CC2)no1, the “activity change, negative = cytotoxicity” value was -7.05%. In the case of O=C(Cc1ccc(Cl)c(Cl)c1)Nc1ccc(S(=O)(=O)Nc2cncnc2)cc1, the “activity change, negative = cytotoxicity” value is reported as 5.74%. For Cc1cc(NS(=O)(=O)c2ccc(NC(=O)c3ccc(Cl)c(Cl)c3)cc2)no1, the “activity change, negative = cytotoxicity” value was -2.15%. For Cc1cc(NS(=O)(=O)Cc2ccc(NC(=O)Cc3ccc(Cl)c(Cl)c3)cc2)no1, the “activity change, negative = cytotoxicity” value was -0.6%. For Cc1cc(NC(=O)c2ccc(NC(=O)Cc3ccc(Cl)c(Cl)c3)cc2)no1, the “activity change, negative = cytotoxicity” value was 0.287%. For Cc1cc(NS(=O)(=O)c2ccc(NC(=O)CCc3ccc(Cl)c(Cl)c3)cc2)no1, the “activity change, negative = cytotoxicity” value was -12.1%. With Cc1cc(NS(=O)(=O)c2ccc(NC(=O)Cc3ccc(C)c(C)c3)cc2)no1 the “activity change, negative = cytotoxicity” value was -4.17%. With O=C(Cc1ccc(Cl)c(Cl)c1)Nc1ccc(S(=O)(=O)Nc2cccc(C(=O)O)c2)cc1 the “activity change, negative = cytotoxicity” value was 11.4%. With Cc1cc(NS(=O)(=O)c2ccc(NC(=O)Cc3ccc(Cl)c(Cl)c3)cc2)n(C)n1 the “activity change, negative = cytotoxicity” value was 4.89%. With Cc1cc(NS(=O)(=O)c2ccc(NC(=O)Cc3cccc(Cl)c3)cc2)no1 the “activity change, negative = cytotoxicity” value was -2.52%. In the case of Cc1cc(NS(=O)(=O)c2ccc(NC(=O)Cc3ccc(Cl)cc3Cl)cc2)no1, the “activity change, negative = cytotoxicity” value is reported as 5.04%. In the case of Cc1cc(N[S+](=O)([O-])c2ccc3cc(NC(=O)Cc4ccc(Cl)c(Cl)c4)ccc3c2)no1, the “activity change, negative = cytotoxicity” value is reported as -2.44%. With O=C(Cc1ccc(Cl)c(Cl)c1)Nc1ccc(S(=O)(=O)Nc2ccc(C(=O)O)cc2)cc1 the “activity change, negative = cytotoxicity” value was 8.3%. With COc1ccc(CC(=O)Nc2ccc(S(=O)(=O)Nc3cc(C)on3)cc2)cc1C the “activity change, negative = cytotoxicity” value was -9.25%. With Cc1cc(NS(=O)(=O)c2ccc(NCCc3ccc(Cl)c(Cl)c3)cc2)no1 the “activity change, negative = cytotoxicity” value was 2.76%. With Cc1cc(NS(=O)(=O)c2ccc(NS(=O)(=O)Cc3ccc(Cl)c(Cl)c3)cc2)no1 the “activity change, negative = cytotoxicity” value was 7.09%.
